Measurements taken from PubChem BioAssay AID2158 (National Center for Advancing Translational Sciences (NCATS), 2009).
Values joined by “and” are separate entries in the source; they are usually repeats but may differ in a detail not shown here. Identical values can stand only once. Records with an inconclusive call do not appear. Active and inactive are the calls of the source. Calls come from the whole dose curve; as a rule, active = well fitted inhibition curve with a large enough effect; inconclusive = small, poorly fitted or top-dose-only effect; inactive = no such curve, though single readings can be large or run the other way.

Molecular target: Cruzipain (Trypanosoma cruzi) (UniProt P25779)
Sequence (P25779 123-467 limits assumed): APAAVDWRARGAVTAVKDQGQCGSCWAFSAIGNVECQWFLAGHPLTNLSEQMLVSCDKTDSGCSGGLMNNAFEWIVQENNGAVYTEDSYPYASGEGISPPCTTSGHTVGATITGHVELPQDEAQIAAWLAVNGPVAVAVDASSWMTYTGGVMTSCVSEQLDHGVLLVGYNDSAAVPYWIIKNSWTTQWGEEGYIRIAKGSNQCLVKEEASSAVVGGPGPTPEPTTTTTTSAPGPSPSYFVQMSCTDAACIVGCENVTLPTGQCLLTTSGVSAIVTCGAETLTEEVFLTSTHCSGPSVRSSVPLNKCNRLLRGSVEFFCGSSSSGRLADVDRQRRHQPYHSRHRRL
Assay: Confirmation qHTS Assay for Inhibitors of Cruzain; note: nearly all actives have a fitted effect of over 40% in size;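 for activity change, negative = inhibition: plate controls were uninhibited enzyme control for no effect and buffer wells lacking enzyme for full effect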
Settings: purified cruzain, Z-FR-AMC fluorescence, 0.01% Triton
How it was run: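 Purified cruzain, 1.5 nM, pre-incubated 15 min at room temperature with compound in 100 mM sodium acetate pH 5.5, 5 mM DTT, 0.01% Triton X-100. Then 2 uM Z-FR-AMC added; AMC fluorescence (ex 360/em 450 nm) increase over 60 s gave reaction progress.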
Potency is the fitted concentration of half-maximal effect.

Row | SMILES | Potency | activity change, negative = inhibition
1 | N#Cc1nc(Nc2cc(F)cc(F)c2)nc(Nc2cc(F)cc(F)c2)n1 | 0.0794 µM (active) | –
2 | Cc1nc2cc(-c3ccccc3)nn2c(C)c1CCC(=O)N1CCN(c2ccccc2)CC1 | – | -13% (inactive)
3 | COc1ccc(-c2nc(C#N)c(NCCCN3CCOCC3)o2)cc1 | – | -29.3% (inactive)
4 | Cc1cc(C)cc(OCCn2c(CCNC(=O)C3CCCCC3)nc3ccccc32)c1 | 631 nM (active) and 2.24 µM (active) | –
5 | N#Cc1nc(Nc2ccccc2)nc(NC2CCCCC2)n1 | 1.41 µM (active) | –
6 | O=C(NC1CC1)c1ccc2nc(-c3ccco3)c(-c3ccco3)nc2c1 | 14.1 µM (active) | –
7 | CC(=O)OC1(C(F)(F)F)Oc2ccccc2NC1=O (centres undefined) | 2.82 µM (active) | –
8 | O=C(CNC(=O)c1ccc(Cl)cc1Cl)OC(C(=O)Nc1cc(C(F)(F)F)ccc1Cl)c1ccccc1 (centres undefined) | 7.08 µM (active) | –
9 | O=C(CNC(=O)C1CCCCC1)OCC(=O)c1ccc2c(c1)CCC2 | 6.31 µM (active) | –
10 | CNc1oc(Cc2ccccc2)nc1S(=O)(=O)c1ccc(Cl)cc1 | 25.1 µM (active) | –
11 | N#Cc1nc(Nc2ccc3ccccc3c2)nc(NC2CCCC2)n1 | 1.26 µM (active) | –
12 | Nc1ccc2c(c1)C(=O)C(=O)c1ccccc1-2 | – | -54.3% (inactive)
13 | N#Cc1nc(NCCCO)nc(Nc2ccccc2)n1 | 2.24 µM (active) | –
14 | O=c1cc(-c2cccc(Br)c2)nc(-c2ccccc2F)o1 | 11.2 µM (active) | –
15 | COc1ccc(C(=O)COC(=O)CNC(=O)C2CCCCC2)c(OC)c1 | 14.1 µM (active) | –
16 | O=C(CNC(=O)c1ccccc1)NCC(=O)OCC(=O)c1ccc2ccccc2c1 | – | 21.1% (inactive)
17 | O=C(COC(=O)CNC(=O)c1ccccc1)Nc1cc(C(F)(F)F)ccc1Cl | 11.2 µM (active) | –
18 | Cc1cccc(C(=O)NCC(=O)OC(C(=O)Nc2cc(C(F)(F)F)ccc2Cl)c2ccccc2)c1 (centres undefined) | 7.94 µM (active) | –
19 | CCOc1nc(C#N)nc(N2CCCCC2)n1 | 2.51 µM (active) and 3.55 µM (active) | –
20 | COc1ccc(S(=O)(=O)NC2CCN(C#N)CC2)cc1 | – | -4.94% (inactive)

Row | SMILES | Potency | activity change, negative = inhibition
21 | O=C(CNC(=O)C1CCCCC1)OCC(=O)c1ccc(Br)cc1 | 2.24 µM (active) | –
22 | COc1ccccc1OCCCn1c(CCNC(=O)C2CCCCC2)nc2ccccc21 | 0.708 µM (active) | –
23 | Cc1cccc(C)c1OCCn1c(CCNC(=O)C2CCCCC2)nc2ccccc21 | 1.12 µM (active) | –
24 | CC(C)COC(=O)c1nnsc1NC(=O)Nc1ccccc1 | – | -3.71% (inactive)
25 | NNC(=O)Cn1c(SCc2ccccc2)nc2ccccc21 | – | 3.64% (inactive)
26 | N#Cc1nc(Nc2ccc(Br)cc2)nc(NC2CCCC2)n1 | 0.501 µM (active) | –
27 | N#Cc1ccc(C(=O)NCC(=O)OC(C(=O)Nc2cc(C(F)(F)F)ccc2Cl)c2ccccc2)cc1 (centres undefined) | 12.6 µM (active) | –
28 | CN(C)c1nc(C#N)nc(N2CCOCC2)n1 | 10 µM (active) and 8.91 µM (active) | –
29 | O=C(Cc1nnc(CNC(=O)c2ccccc2)o1)Nc1cc(C(F)(F)F)ccc1Cl | – | -8.68% (inactive)
30 | COc1ccc(NC(=O)C(OC(=O)CNC(=O)c2ccccc2)c2ccccc2)c(C)c1 (centres undefined) | 8.91 µM (active) | –
31 | CCOc1ccc(-c2cc3nc(C4CCN(C(=O)OC(C)(C)C)CC4)c(C(=O)O)cn3n2)cc1 | – | -33% (inactive)
32 | N#Cc1nc(Nc2cccc(-c3ccccc3)c2)nc(NC2CCCC2)n1 | 2.24 µM (active) | –
33 | O=C(CNC(=O)c1ccccc1)OCC(=O)c1ccc2ccccc2c1 | 15.8 µM (active) | –
34 | N#Cc1nc(Nc2cccc(Cl)c2)nc(NC2CCCC2)n1 | 0.0794 µM (active) | –
35 | N#Cc1nc(Nc2cc(Cl)cc(Cl)c2)nc(NC2CCCC2)n1 | 0.398 µM (active) | –
36 | COc1ccc(OCCCn2c(CCNC(=O)C3CCCCC3)nc3ccccc32)cc1 | 1.41 µM (active) | –
37 | COc1nc(C#N)nc(N2CCCCC2)n1 | 2.82 µM (active) | –
38 | Cc1cccc(C(=O)NC2CCN(C#N)CC2)c1 | – | -3.52% (inactive) and 7.39% (inactive)
39 | CC(C)(C)OC(=O)NCc1nnc(C(C(=O)OCc2ccccc2)c2ccccc2)s1 (centres undefined) | – | -11.8% (inactive)
